MenB inh = inhibitors of Mycobacterium tuberculosis MenB enzyme; P9WNP5; MenB enzyme assay, absorbance read-out; inhibition, % (test concentration not listed); 100,000 tested, 0.43% active; AID 540299; in the data active = inhibition above about 21%, passing the limit was not always enough
PV pol inh = poliovirus RNA polymerase inhibition; P03300; poliovirus polymerase elongation, fluorescence polarization; stronger effect = lower value; % elongation, % (compound at 16.7 µg/mL); 150,000 tested, 0.66% active; AID 588519; in the data active = % elongation below about 90%
Target sequence (P03300 1749-2209 limits assumed): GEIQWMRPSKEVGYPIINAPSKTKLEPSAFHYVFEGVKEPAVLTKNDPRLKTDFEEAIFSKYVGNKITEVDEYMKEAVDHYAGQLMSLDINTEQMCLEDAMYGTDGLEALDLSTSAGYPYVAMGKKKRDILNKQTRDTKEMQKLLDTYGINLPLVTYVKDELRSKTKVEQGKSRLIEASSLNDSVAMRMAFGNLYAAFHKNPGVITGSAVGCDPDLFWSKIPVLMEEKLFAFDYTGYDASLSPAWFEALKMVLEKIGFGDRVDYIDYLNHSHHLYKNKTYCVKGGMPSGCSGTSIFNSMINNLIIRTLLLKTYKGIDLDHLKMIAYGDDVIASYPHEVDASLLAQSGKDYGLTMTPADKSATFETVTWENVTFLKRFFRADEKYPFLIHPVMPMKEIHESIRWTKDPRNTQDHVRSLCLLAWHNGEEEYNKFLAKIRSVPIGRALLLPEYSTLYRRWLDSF
AID504770 = growth inhibitors of E. coli YBA685 in a screen for V. cholerae RctB (chromosome II replication) inhibitors; 130,000 tested, 0.27% active; z-score (concentration not given with the values); E. coli YBA685 rctB-dependent plasmid, OD600 growth, 3 h; stronger effect = lower value; in the data active = z-score below about -2, passing the limit was not always enough
Mtb MbtI inh = inhibitors of Mycobacterium tuberculosis siderophore enzyme MbtI. P9WFX0. purified MbtI enzyme, fluorescence intensity read-out. inhibition, % (no concentration beside the values). 100,000 tested, 0.89% active; in the data active = inhibition mostly above about 56%, no sharp cut-off; inactive = mostly below about 77%
* marks the source's active call; other numbers are inactive results; i = inactive; . = no result given. Most compounds without a hit are left out; they make up all but 1.5% or so of the library.

SMILES	MenB inh	PV pol inh	AID504770	Mtb MbtI inh
COc1ccc(C2(CNC(=O)c3ccco3)CCOCC2)cc1	-13	78*	0.15	.
CN1C(=O)C(=Cc2ccccc2OCc2ccccc2)C(=O)N(C)C1=S	-25	100	2.1	77
CCOC(=O)c1c(N)sc(N)c1C(=O)OCC	1	98	-0.7	97*
COC(=O)c1c(NC(=O)CCCOc2ccc(C)cc2)sc2c1CCCC2	.	95	.	.
CCN(CC)c1ccc(/C=C(/C#N)C(=O)NC(C)C)o1	-162	77	-3.4*	4
COc1cccc(C2=NS(=O)(=O)N(C)C(C(=O)Nc3cccc(O)c3)=C2)c1	.	-16*	.	.
S=c1[nH]nc(NC2CC2)s1	-37	102	2.2	89*
CC(C)n1cn[nH]c1=S	-23	96	0.15	59*
CCN1CCN(C(=O)N(CC)CC)CC1	-7	104	0.7	-14
Cc1ccc(Cl)cc1N1CCN(C(=O)c2cnn(-c3ccc(Cl)cc3)c2C2CCNCC2)CC1	.	106	.	.
Cc1ccc(NC(=O)Nc2cn(CC(C)C)c(=O)c3ccccc23)cc1N(C)C	.	73*	.	.
COCCn1c(C)cc(O)c(C(c2ccccc2)N2CCN(c3ccccc3)CC2)c1=O (stereo not given)	.	85*	.	.
O=C1NC2(CCN(C(=O)NCC3CCCO3)CC2)Oc2ccccc21 (stereo not given)	8	100	-0.65	-4
C=CCN1C(=O)/C(=C2/C(=O)N(CC=C)c3ccccc32)SC1=S	-3	102	0.65	-6
Cc1ccccc1OCCN1C(=O)NC(CC(C)C)C1=O (stereo not given)	-23	103	0.35	-11
Cn1c(SCc2nc3ccccc3o2)nnc1C(F)(F)F	3	104	0.45	3
CCS(=O)(=O)c1ncc(Cl)c(C(=O)Nc2ccc(Cl)cc2)n1	-14	103	-0.85	63*
COc1ccc(N(C(C)C(=O)N=Nc2c(O)[nH]c3ccccc23)S(C)(=O)=O)cc1 (stereo not given)	-32	101	-0.55	-29
CC(=O)N(C(C)=O)S(=O)(=O)c1ccc(N=NN(C)C)cc1	-17	102	-1.5	.
Cc1ccc(/C=C2/C(=O)NC(=O)N(C3CCCCC3)C2=O)cc1	3	99	-0.7	6
COP1(=S)/C(=C2/N(C)c3ccccc3C2(C)C)C=NN1C (stereo not given)	-82	70*	0.65	100*
CC1CCN(c2cc(N(C)C)c3noc4c3c2C(=O)c2ccccc2-4)CC1	8	103	-0.1	-6
O=C1NCC(COc2cccc3ccccc23)O1 (stereo not given)	.	.	-0.65	3
Cc1n[nH]c(=S)n1/N=C\c1ccco1	8	90*	-0.65	36
CCN(CC)Cc1nc2sc(C)c(C)c2c(=S)[nH]1	-73	101	-0.6	80*
SMILES	MenB inh	PV pol inh	AID504770	Mtb MbtI inh
Oc1[nH]c2ccccc2c1N=NC1=NCCC1	-148	101	-1.1	2
CCO/C=C1/C(=O)N(c2ccc(OC)cc2)C(=O)c2ccccc21	-2	82*	-0.55	26
CC(C)C(=O)Nc1cccc(Cl)c1Cl	8	99	0.65	0
N#C/C(=C/c1cn(-c2ccccc2)nc1-c1cc2ccccc2o1)S(=O)(=O)c1ccc(Cl)cc1	-5	100	-0.3	-6
Cc1ccc(C)n1CCC(=O)O	-52	69*	0.5	1
Cc1cc(OC(=O)c2cc(-c3ccc4c(c3)OCCO4)on2)ccc1Cl	.	-17*	.	.
O=C(C1CCCC1)N1CCc2ccccc21	-23	101	1.1	.
CN(C)C(=S)NC(=O)c1ccccc1	-1	99	-0.05	7
CC1=CC(=O)C(CCCC2=CC(=O)C=CC2=O)=CC1=O	0	102	0.45	100*
Cc1ccc(Cn2c(SCC(=O)c3ccc(Br)cc3)nc3ncccc3c2=O)cc1	-12	101	0.15	3
Nc1nonc1C(=O)N1CCCC1	46*	104	1.8	10
O=C(Nc1ccc(N2CCCCC2)cc1)Nc1ccc(F)cc1F	-14	102	2.8	-6
CC1CCN(S(=O)(=O)c2ccc(NC(=O)c3ccc4c(c3)OCCO4)cc2)CC1	-9	100	0.8	47
CC(NC(=O)c1ccc(S(=O)(=O)N2CCCCC2)cc1)C(c1ccccc1)N1CCOCC1 (stereo not given)	-11	99	-0.4	2
O=C(CCCC(=O)Nc1cccc2ccccc12)Nc1cccc2ccccc12	1	105	1.2	.
CCN1CCCC1CNC(=O)Nc1ccc2c(c1)N(C)C(=O)c1ccccc1S2 (stereo not given)	6	100	0.1	-5
O=c1oc2c3c(ccc2c2ccccc12)OCN(Cc1cccc(Cl)c1)C3	.	85*	.	.
N#CSCC(=O)c1cccs1	-22	85*	-3.7*	.
COc1cc(NC(=O)C(F)(F)F)c(OC)cc1Br	33*	102	-0.5	-7
O=c1[nH]c(=S)[nH]nc1-c1ccc(F)c(F)c1	-16	98	-0.75	101*
CC(C)=CC[C@@H](O)C1=CC(=O)c2c(O)ccc(O)c2C1=O	.	46*	.	-22
CC(C)NS(=O)(=O)c1ccc2nc(NC(=O)c3cccnc3)sc2c1	-8	100	-0.55	1
CN1C(=O)/C(=N\OC(=O)c2cccc(F)c2)c2ccccc21	-13	101	-0.3	-4
O=C(COCc1cc(-c2ccc3c(c2)OCO3)on1)Nc1ccc(OC(F)(F)F)cc1	-22	100	-2.5*	13
CC(=O)SC1CC(=O)N(c2cc(C(F)(F)F)cc(C(F)(F)F)c2)C1=O (stereo not given)	.	.	0.15	.
SMILES	MenB inh	PV pol inh	AID504770	Mtb MbtI inh
COCCCNC(=O)c1cc(-c2cccnc2)nc2ccc(S(=O)(=O)N3CCC(C)CC3)cc12	.	47*	.	.
Cc1sc2nc(CSCC(=O)NC(=O)c3cccn3C)[nH]c(=O)c2c1C	10	105	0.25	52
CCOC(=O)C1CCN(C(c2cccnc2)c2nnnn2Cc2ccccc2)CC1 (stereo not given)	-5	99	-0.8	6
COc1ccc(CCNC(=O)c2ccc3noc(-c4ccccc4)c3c2)cc1OC	-28	105	1.9	-5
CN(C)c1cccc(C(=O)OCC(=O)c2cc3ccccc3o2)c1	-64	110	-0.15	-21
O=C(CC12CC3CC(CC(C3)C1)C2)NCC(=O)N1CCCC1	-16	86*	-1.2	-14
CCCN1CCN(CCCNC(=O)c2cc3c(Cl)nc4ccccc4c3s2)CC1	.	67*	.	.
O=C(Nc1cc(C(F)(F)F)cc(C(F)(F)F)c1)C(=S)N1CCCCC1	1	76*	0.9	.
Cc1ccc(C(=O)CC(NCCc2c[nH]c3ccccc23)C(=O)O)cc1 (stereo not given)	47*	103	-1.7	.
CCS(=O)(=O)C1=NSC2=NC(=O)/C(=C\c3ccco3)C(=N)N21	-41	72*	-0.45	35
CCc1ccc(NC(=O)CSc2nc3n[nH]c(C)c3c(=N)n2-c2ccc(C)cc2)cc1	.	86*	.	.
CN(C)C(=S)Nc1ccccc1N1CCOCC1	-11	98	-0.6	95*
C=CCC(O)(CN)CC=C	32*	103	1.6	1
O=C(Sc1ccc(Cl)cc1)c1cnn(-c2ccccc2)c1C(F)(F)F	-21	105	-0.3	54*
CS(=O)(=O)n1c(=O)oc2ccccc21	.	.	-0.95	-9
Cc1ccc(C)c(N2CCN(c3cnn(-c4nc5ccccc5o4)c(=O)c3Cl)CC2)c1	10	100	0.2	-8
COc1ccc(C(=O)CSC2=NCCc3ccccc32)cc1	6	77*	-0.55	67*
O=c1c(=NO)c(=O)c2ccccc12	-16	32*	2.2	16
O=C1CC(NC(=O)c2ccc(Cl)cc2)C(=O)N1 (stereo not given)	.	102	-0.1	79*

Compound activity as filed in PubChem.
